# An excerpt weighted towards active compounds, which were near 3.5% of everything screened.
# GPR151 ag = activators of human GPR151, primary screen, cell-based, PathHunter beta-arrestin, luminescence. G-protein coupled receptor 151 (Homo sapiens), Q8TDV0. PathHunter beta-arrestin GPR151 cells. activation, % at 11.2 µM. hit rate 1% among 650,000; in the data active means activation above about 4.9%;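 further: 0% = median of compound wells and 100% = cells with positive control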
# Target sequence (Q8TDV0 whole entry, looked up): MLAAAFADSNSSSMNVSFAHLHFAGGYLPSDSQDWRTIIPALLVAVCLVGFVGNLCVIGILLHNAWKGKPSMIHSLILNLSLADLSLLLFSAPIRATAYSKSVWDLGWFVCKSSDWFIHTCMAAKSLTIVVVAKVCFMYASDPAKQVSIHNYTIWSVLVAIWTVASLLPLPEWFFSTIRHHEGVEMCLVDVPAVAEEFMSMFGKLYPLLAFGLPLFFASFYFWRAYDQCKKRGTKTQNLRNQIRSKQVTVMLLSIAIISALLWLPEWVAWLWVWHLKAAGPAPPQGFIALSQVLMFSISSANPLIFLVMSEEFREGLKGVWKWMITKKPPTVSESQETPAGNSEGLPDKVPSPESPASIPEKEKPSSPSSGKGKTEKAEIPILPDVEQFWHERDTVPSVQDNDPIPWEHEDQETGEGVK
# TEAD-YAP inh = TEAD-YAP interaction inhibition, primary screen, TEAD-YAP interaction inhibitor project, luminescence, HEK-TIYL cells. inhibition, % at 9.12 µM. hit rate 1.4% among 640,000. TEAD-Gal4/YAP UAS-luciferase luminescence; in the data active means inhibition above about 32%;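 further: 0% = median of test compound wells and 100% = reference inhibitor wells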
# FBW7 act = FBW7 E3 ligase activators, primary screen, biochemical, AlphaScreen, human; F-box/WD repeat-containing protein 7 (Homo sapiens), Q969H0; AlphaScreen FBW7–phospho-cyclin E peptide binding, activator screen; normalized activity (activation), % at 26.1 µM; hit rate 0.13% among 650,000; in the data active means normalized activity above about 1.9%;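 further: purified mutant Fbw7 with reduced substrate affinity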
# MITF inh = MITF inhibitors, primary screen, biochemical, AlphaScreen, human | hit rate 0.91% among 650,000 | inhibition, % at 2.6 µM | AlphaScreen MITF homodimerization, bead proximity signal | Microphthalmia-associated transcription factor (Homo sapiens), O75030; in the data active means inhibition above about 50%;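 further: 0% = vehicle wells with protein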
# MITF inh conf = MITF inhibitors, retest of hits, confirmation, biochemical, AlphaScreen, triplicate | hit rate 16% among 4,700 | AlphaScreen MITF homodimerization, biotin/His-MITF beads | inhibition, % at 2.6 µM | shares compounds with MITF inh;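 active means inhibition above a cutoff derived from the DMSO control wells, cut at about 28% in these data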;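 further: 0% = MITF dimer wells with DMSO only; inhibitors lower the bead chemiluminescence by keeping MITF from dimerizing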
# AlphaScreen DR = AlphaScreen optical interference compounds, dose response, counter-screen, biochemical, HTS; AID 1259373, 2018; hit rate 6% among 480; shares compounds with MITF inh; AlphaScreen optical interference counterscreen, cell-free; IC50, µM; call rule not given here
# AS interf ctr = AlphaScreen optical interference compounds, counter-screen for MITF inhibitor project, biochemical, triplicate | shares compounds with MITF inh | LysRS AlphaScreen counterscreen, signal interference | inhibition, % at 2.6 µM | hit rate 7.6% among 4,700 | AID 1259376, 2018;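 active means inhibition above a cutoff derived from the DMSO control wells, cut at about 30% in these data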
# Numbers without * were called inactive; nt = not tested or not shown.
SMILES,GPR151 ag,TEAD-YAP inh,FBW7 act,MITF inh,MITF inh conf,AS interf ctr,others
O=C(c1cccc([N+](=O)[O-])c1)N1CCN(c2cccc(Cl)c2)CC1,1,13,0,8,nt,nt,
CCOc1ccc(N=c2sc(C3=c4ccccc4=NC3=O)c(O)n2-c2ccc(OCC)cc2)cc1,3,0,0,113*,10,18,
CCCCC/C=C/C=C1/C(=O)C=C[C@@H]1C/C=C\CCCC(=O)O,0,nt,nt,35,nt,nt,
COc1cc2c(cc1O)CCC1C2CC[C@@]2(C)C1CC[C@@H]2O (stereo not given in full),0,nt,0,12,nt,nt,
C/C(=N\NC(=O)C(F)(F)F)c1ccccc1O,0,-26,0,-4,nt,nt,
CCn1c(C)[n+](CC)c2ccc(Cl)cc21,1,-2,0,57*,-2,3,
N#Cc1ccc(C(=O)N2CCN(c3ccc(C(F)(F)F)cc3[N+](=O)[O-])CC2)c(F)c1,1,-3,0,8,nt,nt,
O=C(OC1CCOC1=O)c1cc(-c2ccco2)nc2ccccc12 (stereo not given),0,-11,0,75*,76*,3,AlphaScreen DR=>7.2
CN(C)[C@@H]1C(=O)C(C(=O)NCN2CCCC2)=C(O)[C@@]2(O)C(=O)C3=C(O)c4c(O)cccc4[C@@](C)(O)[C@H]3C[C@@H]12,0,-2,0,75*,81*,22,AlphaScreen DR=>6.5
O=C(NCc1cccnc1)C1CCN(CC2CC=CCC2)CC1 (stereo not given),1,0,0,63*,11,15,
CC(=C/C(=O)O)/C=C/c1cc2ccccc2[nH]1,0,1,0,-10,nt,nt,
S=C(NCc1ccco1)N1CCN(Cc2ccc3c(c2)OCO3)CC1,0,0,0,80*,11,22,
OCCC1CN(Cc2ccccc2F)CCN1Cc1ccc(F)cc1 (stereo not given),0,-4,0,-9,nt,nt,
Cc1cc(Cl)c(OCCn2ccnc2)c(Br)c1,-1,-16,0,27,nt,nt,
Cc1ccc(CN2CCN(c3ccccn3)CC2)cc1,0,6,1,44,nt,nt,
COC(=O)CSc1nnc(-c2ccco2)n1Cc1ccco1,0,4,0,76*,58*,3,AlphaScreen DR=>6.5
COc1ccc(/C=C2\N=C(c3ccc4c(c3)OCO4)OC2=O)cc1Cl,-1,0,0,69*,74*,10,AlphaScreen DR=>5.4
CCN(CC(=O)Nc1cccc(OC)c1)CC(=O)Nc1ccc(C)cc1Cl,2,8,0,62*,4,18,
O=C(Nc1ccc(N2CCOCC2)cc1)c1cccc(Nc2ccncn2)n1,0,3,0,58*,81*,2,AlphaScreen DR=>7.6
COc1ccc(OC)c(CN2CCC(N3CCN(CCO)CC3)CC2)c1,-1,1,0,81*,-5,4,
CN(C)CCN(C)Cc1ccc([N+](=O)[O-])cc1,-1,6,1,83*,16,21,
CC(=O)c1ccc(NC(=O)C2CCN(S(=O)(=O)c3ccccc3)CC2)cc1,0,2,0,5,nt,nt,
CC1Cc2ccccc2N1S(=O)(=O)c1ccccc1F (stereo not given),-2,0,0,4,nt,nt,
CN=C1SC(CC(=O)Nc2cccc(C(=O)O)c2)C(=O)N1C (stereo not given),3,10,0,53*,36*,9,AlphaScreen DR=>6.5
c1ccc(-c2nnc(-c3ccccn3)nc2-c2ccccc2)cc1,3,8,-1,15,nt,nt,
COCCOC(=O)c1[nH]c2c(c1C)C(=O)C(C(=O)OC)C(C)C2 (stereo not given),-1,-10,0,-15,nt,nt,
Cc1ccc(CN2CCC(C(=O)N3CCc4ccccc4C3)CC2)o1,2,-7,0,54*,11,17,
C(=N\c1nc2ccccc2s1)/Nc1nc2ccccc2s1,-3,-3,0,52*,12,16,
COc1cccc2cc(C(=O)N3CCC(Cn4cnc5ccccc54)CC3)oc12,1,14,0,60*,5,21,

# From PubChem BioAssay
